Reference: PMC5540273 (PLoS ONE, 2017)

Each compound was assayed on T1, MST3. Conditions: concentration: 1 μM, replicates: in singlicate; n = 1.
T1 construct: gene STK24
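Further: KINOMEscan kinase panel screen.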

Structure (SMILES)	%Inh
Cl.Nc1ncnc2occ(-c3ccc(NC(=O)Nc4cc(C(F)(F)F)ccc4F)cc3)c12 [SB-707548]	52%
Fc1ccc(-c2ncn(CCCN3CCOCC3)c2-c2cccnc2)cc1 [SB-211743]	0%
CCCCCc1nc2c(N)ncnc2n1CCCCC [SKF-97255]	0%
c1ccc(-c2cc(-c3c[nH]nc3-c3ccccn3)ccn2)cc1 [GW576604]	0%
COc1ccc(Nc2nccc(N3CCC(NC(=O)Nc4cccc(C(C)=O)c4)C3)n2)cc1 (stereo not drawn) [GSK1379731]	0%
CCc1nc(-c2cccc(C)c2)c(-c2ccnc(NCc3ccccc3)c2)s1	4%
COC(=O)Nc1nc2cc(Oc3ccc(NC(=O)Nc4cc(F)ccc4F)cc3)ccc2[nH]1.Cl [GW701424]	6%
CN1c2ccc(CNc3ccc(F)cc3)cc2-c2c(cnn2C)S1(=O)=O	0%
O=C(NCCCN1CCOCC1)c1cccc(Nc2nccc(Nc3ccc(Oc4ccccc4)cc3)n2)c1 [GW663929]	14%
N#Cc1c(N2CCOCC2)sc(-c2ccn[nH]2)c1-c1ccc(Cl)cc1	19%
O=C1Cc2cc(Nc3nc(NCc4cccc(S(=O)(=O)C(F)(F)F)c4)ncc3C(F)(F)F)ccc2N1	0%
[2H]C([2H])(c1cccc(C(F)(F)F)c1C)n1ccn2c(=O)nc(N3CCOCC3)cc12 [GSK2336394]	11%
COc1cc2c(cc1OCCN1CCN(C)CC1)ncc1c3ccc(C#N)cc3[nH]c21	36%
O=c1cc(N2CCOCC2)nc2n(Cc3cccc(C(F)(F)F)c3)ccn12 [GSK2297543]	9%
Nc1nccc(-c2c(-c3ccc(F)cc3)ncn2C2CCN(CC(F)(F)F)CC2)n1 [SB-236560]	0%
CN(C(=O)c1ccc(-c2cc(-c3c[nH]nc3-c3ccccn3)ccn2)cc1)C1CCOCC1 [GW810083]	34%
NCC(NC(=O)c1cc(-c2cn[nH]c2)c(-c2ccnc3[nH]ccc23)s1)c1ccccc1.O=C(O)C(F)(F)F.O=C(O)C(F)(F)F (stereo not drawn) [GSK1325775]	1%

Structure (SMILES)	%Inh
COCCNC(=O)c1ccc(-c2cc(C(=O)NC3CC3)cc(F)c2C)cc1 [GW868318]	3%
Fc1ccc(-c2nn3c(OCC(F)(F)F)cccc3c2-c2ccncc2)cc1 [GW514784]	12%
C[C@@H](Oc1cc(-n2cnc3ccc(NC(=O)NC(C)(C)C)cc32)sc1C(N)=O)c1ccccc1Cl [GSK346294]	13%
Cl.Oc1cccc(Nc2ccnc3cc(-c4ccncc4)ccc23)c1 [GW494601]	13%
Cc1cn2c(=O)cc(N3CCOCC3)nc2n1Cc1cccc(Cl)c1Cl [GSK2334006]	0%
Cc1cccc(-c2nc(-c3ccc(S(C)(=O)=O)cc3)sc2-c2ccncc2)c1	5%
Cc1cccc(-c2nc(Nc3ccc4ncsc4c3)c3ccccc3n2)n1 [GW867588]	0%
NS(=O)(=O)c1cccc(-c2ccc3ncc(N4CCOCC4)nc3c2)c1 [GSK1535721]	0%
O=c1cc(N2CCOCC2)nc2n(Cc3cccc4ccccc34)ccn12 [GSK2333389]	0%
CN1c2ccc(NCc3ccc(F)cc3)cc2-c2c(cnn2C)S1(=O)=O	0%
O=c1cc(N2CCOCC2)nc2n(Cc3cccc(Cl)c3Cl)c(C3CC3)nn12 [GSK2358994]	4%
CSc1ccc(-c2cc3ncnc(SCC(=O)O)c3s2)cc1	22%
Cc1nnc(-c2ccc(C)c(-c3ccc(C(=O)Nc4ccc(NS(C)(=O)=O)cc4)cc3)c2)o1 [GW702865]	0%
Cc1nnc(-c2ccc3occ(-c4ccc(C(C)O)cc4)c3c2)o1 (stereo not drawn)	0%
O=C(Nc1cccc(-c2nn3ncccc3c2-c2ccnc(Nc3cccc(C(F)(F)F)c3)n2)c1)c1c(F)cccc1F [GSK299495]	0%
Cc1ccc(C(=O)NCC(N)=O)cc1-n1c(C)cc(OCc2ccc(F)cc2F)c(Br)c1=O	26%
